D2 ag-1 – activates the human D2 dopamine receptor; 340,000 tested, 0.53% active; activation, % at 2 µM; P14416; AID 485358; HEK293 T-REx D2 cells, calcium flux agonist mode;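 active = activation over 3 SD above normal in the single-dose calcium agonist read, cut at about 30% in these data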
Target sequence (P14416 whole entry, looked up): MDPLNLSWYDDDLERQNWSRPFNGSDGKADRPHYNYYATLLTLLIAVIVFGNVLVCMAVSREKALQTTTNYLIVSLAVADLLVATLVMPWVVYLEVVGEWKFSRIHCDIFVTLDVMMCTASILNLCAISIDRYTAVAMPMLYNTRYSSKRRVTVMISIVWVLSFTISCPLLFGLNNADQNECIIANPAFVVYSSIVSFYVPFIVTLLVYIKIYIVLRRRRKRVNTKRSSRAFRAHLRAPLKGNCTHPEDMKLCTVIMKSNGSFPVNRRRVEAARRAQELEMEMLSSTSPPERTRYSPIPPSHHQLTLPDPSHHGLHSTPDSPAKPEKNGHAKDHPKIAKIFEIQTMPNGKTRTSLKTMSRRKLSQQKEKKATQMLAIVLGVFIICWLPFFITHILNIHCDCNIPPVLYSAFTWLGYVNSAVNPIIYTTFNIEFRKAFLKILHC
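Agonism scored from kinetic calcium signal (1 read/sec, 180 s) following compound pin transfer, after a 10 s baseline. Cells: HEK293 Trex line expressing inducible D2 receptor coupled to calcium, dye-loaded after overnight culture at 30 C.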
D2 PAM-1 – human D2 receptor positive allosteric modulation. 360,000 tested, 0.23% active. P14416. potentiation, % (concentration not given with the values). DiscoveRx D2 beta-arrestin cells, luminescence, 90 min; 100% = 57 uM dopamine signal; in the data active = potentiation above about 50%
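PathHunter beta-arrestin assay in DiscoveRx D2 cells. Compounds were added with an EC20 of dopamine (50 nM final) for 90 min at 37 deg C. Luminescence was read 1 h after detection reagent, with 57 uM dopamine as the EC100 control.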
D2 antag – D2 dopamine receptor (human) antagonism | AID 485344 | inhibition, % at 10 µM | HEK293 TREx D2 cells, calcium flux, dopamine EC80 | P14416 | 340,000 tested, 2% active; in the data active = inhibition above about 30%; inactive = below that, where a call was filed
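Antagonism is scored as inhibition of an EC80 dopamine-evoked calcium signal in a force-coupled, tetracycline-inducible HEK293 T-REx D2 line, with compound present 180 s before agonist.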
D2 PAM-2 – D2 dopamine receptor (human) potentiation | potentiation, % at 10 µM | 340,000 tested, 0.34% active | HEK293 T-REx D2, calcium flux, EC20 dopamine potentiation | P14416 | AID 485347;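 active = potentiation over 3 SD above the plate norm, cut at about 30% in these data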
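Potentiation of an EC20 dopamine calcium response measured kinetically over 180 s, after a preceding 180 s compound-only read flagging agonists. Cells: inducible Hek293 Trex D2 line, 4000/well, cultured overnight at 30 C before dye loading.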
D2 ag-2 – agonists of human D2 dopamine receptor (beta-arrestin); P14416; DiscoveRx PathHunter D2 beta-arrestin, luminescence, 90 min; 100% = 57 uM dopamine signal; activation, % (concentration not given with the values); 360,000 tested, 0.084% active; in the data active = activation above about 40%
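Agonist mode: compounds alone added to overnight-plated D2 PathHunter cells for 90 min at 37 C, with 57 uM final dopamine (EC100) defining full response. Beta-arrestin recruitment detected by chemiluminescent reagent, read after 1 h at ambient temperature.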
Of the large screens only hits and unclear results are named; the others gave an inactive call. Rows were chosen to be rich in hits. Some 2.4% of all compounds tested hit in one or more screens of this group.

COCCNCCCOc1ccc(Br)cc1Cl	D2 antag 33
Cc1ccc(-c2c(C(=O)N/N=C/c3ccsc3)nnn2-c2nonc2N)cc1	D2 antag 35
COc1cccc(C2NC(=O)NC(C)=C2C(=O)Nc2ccc(C)cc2)c1OC (configuration not stated)	D2 antag 31
CCCCC1CCC(C(=O)Nc2ccccc2N2CCOCC2)CC1 (configuration not stated)	D2 antag 33.1
O=C1CN(O)C=C2N=c3ccccc3=C2N1c1ccc([N+](=O)[O-])cc1	D2 PAM-1 102.8
Cc1c(C(=O)NCc2ccco2)sc(=O)n1Cc1ccc(S(C)(=O)=O)cc1	none (no result: D2 ag-1, D2 antag, D2 PAM-2)
O=C(c1cc(-c2cccnc2)nc2ccccc12)N1CCN(S(=O)(=O)c2cccs2)CC1	none
COc1ccc(F)cc1C(=O)C1CCCN(Cc2ccc(Oc3ncccn3)cc2)C1 (configuration not stated)	D2 antag 48.9
COc1ccc(CCNC(=O)COC(=O)C2CC2)cc1	D2 antag 31
CC(C)CC(=O)N1CCC(N2CCN(c3ccccc3)CC2)CC1	D2 PAM-1 inconclusive, D2 ag-2 inconclusive
Cc1ccc(S(=O)(=O)Nc2ccc3c(c2)nc(CN2CCCC2)n3C)cc1	D2 antag 72
O=C(Nc1ccc(Cl)cc1Cl)Nn1cnnc1	none
Cc1ccc(CSCC(=O)NCc2cccnc2)cc1	none
COc1ccc(C(C)(C)C)cc1NC(=O)CCc1c(C)noc1C	D2 antag 63
CCOC(=O)CN(Cc1ccccc1)C(C(=O)NC1CCCCC1)c1ccccc1 (configuration not stated)	none (no result: D2 PAM-1, D2 antag, D2 ag-2)
COc1ccccc1N1CCN(CC(O)COc2ccc(C)cc2C)CC1 (configuration not stated)	D2 antag 75.9
CN1CCN(c2ccccc2/C=C2/C(=O)Nc3ccccc32)CC1	D2 antag 37.2
COc1ccccc1CNS(=O)(=O)c1c(C(=O)N2CCCCC2)c(C)n(C)c1C	D2 antag 30
CC1C2CC(C/C2=N/NC(=O)c2cccs2)C1(C)C (configuration not stated)	none
O=C(CN1CCOCC1)Nc1ncc(Cc2cccc3ccccc23)s1	D2 antag 42
CCN(CC(=O)Nc1ccccc1C(F)(F)F)C(=O)c1ccc2c(=O)n3c(nc2c1)CCC3	none
CCOc1ccc(C2=NC(c3ccncc3)=Nc3ccc(C)cc3N2)cc1OCC	none (no result: D2 PAM-1, D2 antag, D2 ag-2)
Oc1ccccc1N1CCN(Cc2ncc(-c3ccccc3)o2)CC1	D2 antag 57
CNC(=S)NC1CC2CCCC(C1)N2Cc1ccccc1OC (configuration not stated)	none
O=C(N/N=C/c1cc(Br)c(Br)o1)c1cc2ccccc2o1	D2 antag 33
CCN(C(=O)COC(=O)c1c(-c2ccccc2)noc1C)c1c(N)n(Cc2ccccc2)c(=O)[nH]c1=O	none (no result: D2 ag-1, D2 antag, D2 PAM-2)
CN(C)CCCNS(=O)(=O)c1cc(Cl)ccc1Cl	D2 antag 38
CCOC(=O)N1CC=C2C(C#N)=C(N)C(C#N)(C#N)[C@H](c3cccs3)C2C1 (some centres not stated)	D2 PAM-2 72
CN(C(=O)CN1C(=O)C2C3CC(C(Br)C3Br)C2C1=O)C1CCCCC1 (configuration not stated)	D2 antag 30.8
Cc1cc(Br)ccc1NC(=O)CN(C)C(=O)c1cccc(S(=O)(=O)N2CCN(C)CC2)c1	none (no result: D2 ag-1, D2 antag, D2 PAM-2)
COc1ccc2c(c1OC)C(=O)N1c3ccccc3C(=O)N(c3ccc(F)cc3)C21 (configuration not stated)	D2 antag 40.6 (no result: D2 PAM-2)
COc1ccc(OCCOC(=O)c2ccc(F)c(S(=O)(=O)N3CCOCC3)c2)cc1	D2 antag 49
CCOc1ccc(-n2c(=S)sc3c(=O)[nH]c(SCC(=O)NC4CCCCC4)nc32)cc1	none (no result: D2 ag-1, D2 antag, D2 PAM-2)
COc1nc(C)ccc1-c1noc(-c2ccncc2)n1	D2 PAM-2 38
O=[N+]([O-])c1nn(-c2ccccc2)n(O)c1=NCCc1ccccc1	D2 PAM-1 161, D2 ag-2 inconclusive
COc1cccc(NC(=O)N2C3CCCC2CC(NC(=O)C2CC2)C3)c1 (configuration not stated)	D2 antag 34
CNc1ccc2ncc(-c3cccc(C(=O)N(C)C)c3)n2n1	none (no result: D2 ag-1, D2 antag, D2 PAM-2)
COc1ccc(N2CCN(C(=O)c3ccc(NS(=O)(=O)c4cccc(F)c4)cc3)CC2)cc1	D2 PAM-2 34
COc1ccc(C(=O)O/N=C(\N)c2ccc(Cl)cc2)cc1	D2 ag-2 inconclusive
COc1ccc(C(CNC(=O)c2cccc(Br)c2)N2CCCC2)cc1 (configuration not stated)	D2 antag 41
Cc1ccccc1-n1c2nc(=O)[nH]c(=O)c-2cc2c(Cl)cccc21	none (no result: D2 ag-1, D2 PAM-1, D2 antag, D2 ag-2)
COc1ccc(Nc2cc(C(=O)NCc3ccccc3)c3ccccc3n2)cc1OC	none (no result: D2 PAM-1, D2 antag, D2 PAM-2, D2 ag-2)
Cc1ccc(C)c(N2CCN(S(=O)(=O)c3ccc(-c4cnc(C5CC5)o4)cc3)CC2)c1	none (no result: D2 PAM-1, D2 antag, D2 ag-2)
Cc1nc2sc(C(c3ccco3)N3CCN(c4ccccc4)CC3)c(O)n2n1 (configuration not stated)	none
COc1ccc(N2CCN(CCCNC(=O)C3CCCN(S(=O)(=O)c4c(C)n[nH]c4C)C3)CC2)cc1 (configuration not stated)	none
COc1ccc(C(=O)ON=C(C)c2nccs2)cc1	none (no result: D2 ag-1, D2 antag, D2 PAM-2)
O=C(CNc1cccc(Br)c1)Nc1ccc(S(=O)(=O)N2CCCCC2)cc1	none (no result: D2 ag-1, D2 antag, D2 PAM-2)
Cc1c(Cl)cccc1NC(=O)CC1NCCNC1=O (configuration not stated)	D2 antag 34
COc1ccc(Cl)cc1NC(=O)CN(C)C(=O)Cc1ccc2c(c1)CCC2	none
COC(=O)C1=C(C)Nc2c(c(=O)n(C)c(=O)n2C)C1c1ccc(Cl)cc1 (configuration not stated)	none
Clc1cccc(OCCCCN2CCCCC2)c1	D2 antag 77
O=C(Nc1ccno1)Nc1ccc(Cl)cc1Cl	D2 PAM-1 62, D2 ag-2 inconclusive
Cc1ccccc1-c1cc2nc(NCCc3ccncc3)n(C)c(=O)c2s1	none (no result: D2 ag-1, D2 antag, D2 PAM-2)
CCCCCCSc1ccc(-c2nc3ccc(C)cn3c2NCc2ccccc2)cc1	D2 antag 34.2
O=C(N/N=C/c1cccc(Oc2ccc([N+](=O)[O-])cc2[N+](=O)[O-])c1)c1cncc(Br)c1	D2 PAM-1 85
Cc1ccc(NC(=O)C(=O)NCC(c2cccnc2)N2CCN(c3ccccc3F)CC2)cc1Cl (configuration not stated)	none (no result: D2 PAM-1, D2 antag, D2 ag-2)
CCOC(=O)c1c(S(=O)(=O)NCC2CCN(CCc3cccs3)CC2)c(C)n(C)c1C	D2 antag 43.2
Cc1cc(C)cc(C(=O)OCC(=O)N2CCCCCC2)c1	D2 antag 42
Cc1nc2c(C(=O)NCCc3ccccc3)cnn2c(C)c1Cc1c(F)cccc1Cl	none (no result: D2 PAM-1, D2 antag, D2 ag-2)

Screens deposited in PubChem by National Center for Advancing Translational Sciences (NCATS).
